Assay in all cases: NCI-60 one-dose screen, 48 h (100 = growth as untreated, 0 = no growth, -100 = all killed)
Settings in all cases: 10 µM

Assay [1] has as its system 786-0 renal.
Assay [2] deals with MALME-3M melanoma.
For assay [3], the system named is MDA-MB-231 breast.
In assay [4] the test system is SF-268 CNS.
Assay [5] has as its system SF-295 CNS.
For assay [6], the system named is UACC-257 melanoma.
Assay [7] concerns U251 CNS.
For assay [8], the system named is PC-3 prostate.
In assay [9] the test system is UACC-62 melanoma.
Assay [10] deals with SK-MEL-2 melanoma.
Assay [11] has as its system SN12C renal.
For assay [12], the system named is UO-31 renal.
Assay [13] has as its system TK-10 renal.
The test system of assay [14] is ACHN renal.
Assay [15] deals with A498 renal.
The test system of assay [16] is OVCAR-5 ovarian.
Assay [17] concerns OVCAR-3 ovarian.
For assay [18], the system named is HS 578T breast.
For assay [19], the system named is NCI/ADR-RES ovarian.
The subject of assay [20] is BT-549 breast.

The values that follow come from PubChem BioAssay (NCI).

About 83,000 compounds went through this panel and 20% of them were active in at least one assay; those are over-represented in the sample as a whole.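 Single-concentration screen, 48 h exposure, 96-well plates. Endpoint: percent growth. Below 10 = active.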 Unmarked numbers belong to inactive results. Activity calls are given as the source filed them.

With `O=C1NC2C=CC=CC2/C1=C1/SC(=S)N(C2CC(=O)N(c3ccc(Br)cc3)C2=O)C1=O` (stereo not given), the growth is 97.5% in assay [1]; 97.6% in assay [2]; 101% in assay [3]; 95.7% in assay [4]; 109% in assay [5]; 95.9% in assay [6]. Moreover, the growth in assay [7] is 91.4%; in assay [8] it was 76.6%; in assay [9], 87.6%; in [10] it was 107%; in [11], 96%; in assay [12], 68.3%. In addition, the growth in assay [13] was 124%; in assay [14] it was 94.1%; in assay [15], 129%; in assay [16], 104%; in assay [17], 92.2%; in [18] it was 98.9%. The values for the growth in assay [19] and in [20] were 95.6% and 101%, respectively.
For `Cc1ccc(COc2ccc(NC(=O)Nc3ccc(Cl)c(C(F)(F)F)c3)cc2)cc1`, the growth in [1] was 89.4%; in assay [2], 75.5%; in [3], 90.2%; in assay [4], 86.2%; in [5] it was 67.7%; in [6], 76.1%. Besides, the growth in assay [7] is 69.8%; in assay [8] it was 38.4%; in assay [9] it was 60.5%; in [10], 85.3%; in [11] it was 81.1%; in assay [12], 63.5%. In addition, the growth in assay [13] was 77.9%; in assay [14] it was 56.8%; in assay [15] it was 82.6%; in [16] it was 85%; in [17] it was 68.7%; in [18] it was 86.7%. Further, the growth in assay [19] was 84.7%; in assay [20] it was 74.4%.
Turning to `O=C(CSc1nc2ccccc2c(=O)n1-c1ccc(Cl)cc1)Nc1ccc(-c2nc3ccc([N+](=O)[O-])cc3[nH]2)cc1`, the growth in assay [1] is 53.7%; in assay [2], 21.7%; in [3], 42.7%; in assay [4], 38.4%; in assay [5] it was 23.7%; in [6], 36%. In addition, the growth in assay [7] is 20.6%; in assay [8], -14.9% (active); in assay [9] it was 36.9%; in assay [10], 34.4%; in assay [11] it was 42.9%; in [12], 74.3%. Besides, the growth in assay [13] was 89.9%; in [14], 45.5%; in assay [15], 81.7%; in [16], 92.6%; in [17], 19.4%; in [18], 11.8%. Besides, the figures for the growth in assay [19] and in [20] were 61.3% and -2.07% (active), respectively.
Regarding `COc1ccc(C(=O)COc2ccc(NC(=O)Nc3ccccc3)cc2)cc1`, the growth in [1] is 94%; in [2], 85.3%; in [3], 94.1%; in assay [4] it was 91.6%; in [5], 90.5%; in assay [6], 93.8%. In addition, the growth in assay [7] is 86.5%; in assay [8], 83.1%; in [9] it was 80%; in [10], 80.8%; in assay [11], 91.1%; in assay [12], 80%. The growth was 101% in assay [13]; 98% in [14]; 104% in assay [15]; 98.7% in assay [16]; 104% in [17]; 97.3% in [18]. Further, the growth is 86.4% in assay [19] and 76.2% in assay [20].
Consider `COc1cccc(C(=O)CSc2nc(-c3ccc(OCc4ccccc4)c(OC)c3)c(C#N)c(=O)[nH]2)c1`, for which the growth in assay [1] is 85.7%; in [2] it was 98.3%; in [3], 91.1%; in assay [4], 97.4%; in assay [5], 95.2%; in assay [6], 94%. For the same compound, the growth is 79.2% in assay [7]; 103% in [8]; 90.9% in assay [9]; 91.7% in assay [10]; 85.6% in assay [11]; 82.8% in assay [12]. Further, the growth is 94.7% in assay [13]; 99.9% in assay [14]; 95.4% in assay [15]; 100% in assay [16]; 106% in assay [17]; 90.8% in [18]. Besides, the growth in [19] is 96.9%; in assay [20], 102%.
For the compound `CCn1c(SCC(=O)Nc2ccc(-c3nc4ccccc4[nH]3)cc2)nc2ccccc2c1=O`, the growth is -89.1% (active) in assay [1]; -83.6% (active) in assay [2]; -71.1% (active) in assay [3]; -29.4% (active) in [4]; -66.8% (active) in [5]; -84.6% (active) in [6]. Further, the growth was -74.9% (active) in assay [7]; -80.6% (active) in assay [8]; -81.7% (active) in assay [9]; -79.4% (active) in assay [10]; -77.7% (active) in assay [11]; -95.4% (active) in assay [12]. For the same compound, the growth in assay [13] was -95.4% (active); in [14], -86.4% (active); in [15], -75% (active); in assay [16], -44.4% (active); in [17], -66.1% (active); in [18], -37.8% (active). The growth in assay [19] was -42.6% (active); in [20], -83.6% (active).
With `Cn1cc(-c2nc(N)nnc2-c2c[nH]c3ccccc23)c2cc(Br)cnc21`, the growth in assay [1] is 28.4%; in assay [2] it was 36.7%; in assay [3], 16.3%; in [4] it was 20.3%; in assay [5] it was 15%; in assay [6] it was 46%. Further, the growth in assay [7] was 8.89% (active); in assay [8], 13.3%; in assay [9], 21.1%; in [10], 24.7%; in assay [11], 17.7%; in [12], 11.8%. Also, the growth in assay [13] was 64.2%; in assay [14], 19.2%; in assay [15] it was 96.3%; in [16], 21.8%; in assay [17] it was 9.25% (active); in [18] it was 40.7%. Also, the growth in assay [19] was 3.11% (active); in [20], -29.6% (active).
